Compounds without any hit were thinned out: in the full panel of roughly 79,000, 15% have a hit. Active and inactive are the calls of the source. Cut-off read from the data, not from the text of the source: active = growth inhibition above about 70%; inactive = the rest.
Key:
[1] = NCI Yeast Anticancer Drug Screen. Data for the rad52 strain (AID 147);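 note: 0% = growth of vehicle-treated control cultures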; conditions: S. cerevisiae rad52 mutant growth inhibition, stronger effect = higher value
Outline: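 The repair-mutant yeast strain was incubated with compounds, then growth was read and inhibition derived relative to vehicle.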

[2] = NCI Yeast Anticancer Drug Screen. Data for the wt1 strain (AID 149);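 note: 0% = growth of vehicle-treated wt1 cultures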; conditions: S. cerevisiae wt1 strain (SPY 50644) growth inhibition, stronger effect = higher value
Outline: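 wt1 yeast, compound-treated; % growth inhibition vs vehicle control.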

[3] = NCI Yeast Anticancer Drug Screen. Data for the rad50EPP+ strain (AID 151);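 note: 0% = growth of vehicle-treated control cultures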; conditions: S. cerevisiae rad50 mutant strain, stronger effect = higher value
Outline: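 Vehicle-normalised growth inhibition; rad50EPP+ yeast strain, altered in DNA damage repair, compound-treated.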

[4] = NCI Yeast Anticancer Drug Screen. Data for the mgt1 strain (AID 153); conditions: S. cerevisiae mgt1 mutant growth inhibition, stronger effect = higher value
Outline: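 Vehicle-normalized growth inhibition is determined in mgt1 yeast, a strain selected for a defined alteration in DNA repair or cell cycle control.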

[5] = NCI Yeast Anticancer Drug Screen. Data for the rad50 strain (AID 155);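 note: 0% = growth of vehicle-only cultures of the same strain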; conditions: S. cerevisiae rad50 strain growth inhibition, stronger effect = higher value
Outline: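 Genetically altered yeast (DNA repair pathway); compound treatment; growth inhibition vs vehicle ctrl.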

[6] = NCI Yeast Anticancer Drug Screen. Data for the mec2-1 strain (AID 157); conditions: S. cerevisiae mec2-1 strain, stronger effect = higher value
Outline: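 Mutant yeast (mec2-1) grown with compound; growth inhibition relative to vehicle control reported.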

[7] = NCI Yeast Anticancer Drug Screen. Data for the rad14 strain (AID 159);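 note: 0% = growth of vehicle-treated control cultures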; conditions: S. cerevisiae rad14 strain growth inhibition, stronger effect = higher value
Outline: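 Test compounds were applied to a repair-deficient yeast strain. Its growth was then compared with that of cultures given vehicle alone, and inhibition was expressed relative to those controls.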

[8] = NCI Yeast Anticancer Drug Screen. Data for the sgs1 mgt1 strain (AID 161);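 note: 0% = growth of cultures given vehicle only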; conditions: S. cerevisiae sgs1 mgt1 strain, stronger effect = higher value
Outline: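 Yeast cells carrying a defined DNA-repair defect were exposed to test compounds. Growth inhibition was measured relative to vehicle-treated controls.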

[9] = NCI Yeast Anticancer Drug Screen. Data for the CLN2oe strain (AID 163);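 note: 0% = growth of vehicle-only control cultures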; conditions: S. cerevisiae CLN2oe strain, stronger effect = higher value
Outline: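 Compounds are applied to yeast harbouring a defined cell-cycle control change; reduced growth compared with vehicle-treated controls gives the value.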

[10] = NCI Yeast Anticancer Drug Screen. Data for the bub3 strain (AID 167); conditions: S. cerevisiae bub3 mutant strain, stronger effect = higher value
Outline: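 Yeast carrying a defined mutation is treated with each compound, and growth is compared with that of vehicle-exposed cells to give inhibition.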

[11] = NCI Yeast Anticancer Drug Screen. Data for the wt2 strain (AID 169);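 note: 0% = growth of vehicle-treated yeast cultures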; conditions: S. cerevisiae wt2 strain growth inhibition, stronger effect = higher value
Outline: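 Against vehicle-treated controls, the growth of yeast exposed to each compound was compared, and the inhibition was recorded.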

[12] = NCI Yeast Anticancer Drug Screen. Data for the mlh1 strain (AID 171);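 note: 0% = growth of vehicle-treated control cultures of the same strain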; conditions: S. cerevisiae mlh1 strain growth inhibition, stronger effect = higher value
Outline: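 Measured: yeast growth. Reference: vehicle-treated controls. Organism: strain with a defined alteration affecting DNA damage repair or cell cycle control, treated with compound.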

[13] = NCI Yeast Anticancer Drug Screen. Data for the sgs1 strain (AID 173);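 note: 0% = growth of vehicle-only control cultures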; conditions: S. cerevisiae sgs1 mutant, stronger effect = higher value
Outline: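 Each compound was added to cultures of the altered yeast strain. Growth was recorded, and inhibition was derived by comparison with vehicle controls.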

[14] = NCI Yeast Anticancer Drug Screen. Data for the mlh1 rad18 strain (AID 175); conditions: S. cerevisiae mlh1 rad18 strain growth inhibition, stronger effect = higher value
Outline: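 Genetically defined yeast (DNA repair-deficient) exposed to compounds; growth inhibition determined relative to vehicle.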

[15] = NCI Yeast Anticancer Drug Screen. Data for the rad18 strain (AID 177); conditions: S. cerevisiae rad18 mutant growth inhibition, stronger effect = higher value
Outline: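 Vehicle-treated cultures served as the baseline for scoring compound-induced growth inhibition in DNA-repair-mutant yeast.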

[16] = at 5.0 µM (retest, dose inferred, filed as 0.5)
[17] = at 50.0 µM (retest, dose inferred, filed as 5.0)

Measured: growth inhibition

OC1CCCC2CCC[N-]C12.OC1CCCC2CCC[N-]C12.[O]=[V][OH] (stereo not given)
inactive: [1]; at 1.2 µM 54% | [2]; at 1.2 µM -4% | [2]; at 3.7 µM 67% | [3]; at 1.2 µM 47% | [4]; at 1.2 µM 24% | [5]; at 1.2 µM 47% | [6]; at 1.2 µM 3% | [6]; [17] 66% | [7]; at 1.2 µM 8% | [8]; [16] 19% | [9]; at 1.2 µM -12% | [10]; at 1.2 µM 10% | [11]; at 1.2 µM -17% | [11]; at 3.7 µM 68% | [12]; at 1.2 µM -25% | [12]; at 3.7 µM 50% | [13]; at 1.2 µM 17% | [13]; at 3.7 µM 69% | [14]; [17] 64% | [15]; at 1.2 µM 46%
active: [1]; at 3.7 µM 98% | [1]; at 11.0 µM 98% | [1]; at 33.0 µM 97% | [1]; at 100.0 µM 97% | [2]; at 11.0 µM 85% | [2]; at 33.0 µM 93% | [2]; at 100.0 µM 96% | [3]; at 3.7 µM 96% | [3]; at 11.0 µM 96% | [3]; at 33.0 µM 95% | [3]; at 100.0 µM 95% | [4]; at 3.7 µM 88% | [4]; at 11.0 µM 98% | [4]; at 33.0 µM 97% | [4]; at 100.0 µM 97% | [5]; at 3.7 µM 95% | [5]; [16] 99% | [5]; at 11.0 µM 95% | [5]; at 33.0 µM 95% | [5]; [17] 97% | [5]; at 50.0 µM 86.8% | [5]; at 100.0 µM 95% | [6]; at 3.7 µM 86% | [6]; [16] 99% | [6]; at 11.0 µM 98% | [6]; at 33.0 µM 98% | [6]; at 50.0 µM 90.1% | [6]; at 100.0 µM 96% | [7]; at 3.7 µM 89% | [7]; at 11.0 µM 98% | [7]; at 33.0 µM 97% | [7]; at 100.0 µM 97% | [8]; [17] 98% | [8]; at 50.0 µM 91.5% | [9]; at 3.7 µM 78% | [9]; at 11.0 µM 93% | [9]; at 33.0 µM 95% | [9]; at 100.0 µM 96% | [10]; at 3.7 µM 89% | [10]; [16] 99% | [10]; at 11.0 µM 98% | [10]; at 33.0 µM 98% | [10]; [17] 95% | [10]; at 50.0 µM 90.8% | [10]; at 100.0 µM 97% | [11]; at 11.0 µM 92% | [11]; at 33.0 µM 93% | [11]; at 100.0 µM 96% | [12]; at 11.0 µM 79% | [12]; at 33.0 µM 88% | [12]; at 100.0 µM 95% | [13]; at 11.0 µM 83% | [13]; at 33.0 µM 89% | [13]; at 100.0 µM 94% | [14]; [16] 99% | [14]; at 50.0 µM 86.8% | [15]; at 3.7 µM 95% | [15]; at 11.0 µM 96% | [15]; at 33.0 µM 96% | [15]; at 100.0 µM 96%

Source: PubChem BioAssay (NCI)
